# Screens: PubChem, The Scripps Research Institute Molecular Screening Center
# An excerpt weighted towards active compounds, which were near 2.4% of everything screened.
# ASK1 primary = human ASK1 kinase inhibition, primary screen; Q99683; AlphaScreen MKK6 phosphorylation by ASK1, luminescence; inhibition, % at 7.44 µM; actives 0.99% (n = 22,000); in the data active = inhibition above about 35%;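 also: 0% = median of compound wells and 100% = no enzyme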
# Target sequence (Q99683 whole entry, looked up): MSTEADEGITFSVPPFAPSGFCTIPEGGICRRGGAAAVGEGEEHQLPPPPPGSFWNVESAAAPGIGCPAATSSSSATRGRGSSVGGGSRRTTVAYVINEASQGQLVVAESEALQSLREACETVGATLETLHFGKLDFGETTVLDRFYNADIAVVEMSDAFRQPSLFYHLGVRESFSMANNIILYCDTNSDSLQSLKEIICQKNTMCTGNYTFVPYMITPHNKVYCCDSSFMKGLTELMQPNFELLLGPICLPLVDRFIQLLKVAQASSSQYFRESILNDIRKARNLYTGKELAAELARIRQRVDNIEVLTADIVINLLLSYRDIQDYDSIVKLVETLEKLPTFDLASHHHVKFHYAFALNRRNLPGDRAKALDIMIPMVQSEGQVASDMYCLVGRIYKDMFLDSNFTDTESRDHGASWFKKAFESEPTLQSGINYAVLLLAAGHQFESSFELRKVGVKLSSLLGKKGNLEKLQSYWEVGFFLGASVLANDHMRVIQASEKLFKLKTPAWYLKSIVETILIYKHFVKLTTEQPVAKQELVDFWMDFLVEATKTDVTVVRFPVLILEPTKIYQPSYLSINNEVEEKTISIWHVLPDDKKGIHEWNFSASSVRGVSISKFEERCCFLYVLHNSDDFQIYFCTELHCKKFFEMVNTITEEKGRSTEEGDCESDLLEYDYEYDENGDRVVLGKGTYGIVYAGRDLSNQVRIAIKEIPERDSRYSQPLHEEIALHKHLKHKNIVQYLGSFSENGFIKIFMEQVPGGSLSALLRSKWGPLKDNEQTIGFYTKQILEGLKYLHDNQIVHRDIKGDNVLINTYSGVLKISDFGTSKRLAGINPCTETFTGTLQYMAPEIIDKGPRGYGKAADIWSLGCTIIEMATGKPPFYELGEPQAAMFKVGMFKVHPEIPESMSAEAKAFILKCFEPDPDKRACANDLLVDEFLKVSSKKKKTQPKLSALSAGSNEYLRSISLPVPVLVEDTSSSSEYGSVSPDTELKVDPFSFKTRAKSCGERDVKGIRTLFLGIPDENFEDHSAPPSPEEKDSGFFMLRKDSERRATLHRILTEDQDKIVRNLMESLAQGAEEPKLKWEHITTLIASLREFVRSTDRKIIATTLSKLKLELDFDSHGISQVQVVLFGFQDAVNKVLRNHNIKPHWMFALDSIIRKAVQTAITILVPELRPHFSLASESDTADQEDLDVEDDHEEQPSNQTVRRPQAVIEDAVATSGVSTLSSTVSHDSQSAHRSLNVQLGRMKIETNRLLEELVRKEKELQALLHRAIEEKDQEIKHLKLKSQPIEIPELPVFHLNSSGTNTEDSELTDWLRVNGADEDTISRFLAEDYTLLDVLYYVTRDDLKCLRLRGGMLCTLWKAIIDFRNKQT
# ULK1 primary = blocks human autophagy kinase ULK1 | O75385 | AlphaScreen Atg13 phosphorylation by ULK1, luminescence | inhibition, % at 5.96 µM | actives 1.9% (n = 30,000) | AID 1259251; in the data active = inhibition above about 43%;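 also: 0% = median of compound wells and 100% = no enzyme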
# AlphaScreen intf = interferes with AlphaScreen TruHits signal in ASK1 counter-screen; shares compounds with ASK1 primary; AlphaScreen TruHits beads, signal interference counterscreen; IC50, µM; actives 20% (n = 220); AID 1159604;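 active = IC50 of 10 µM or lower in the counterscreen; inactive = IC50 above 10 µM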;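 also: loss of AlphaScreen light from TruHits beads alone with no ASK1 enzyme present; potency of signal reduction so a low IC50 flags an assay artifact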
# An asterisk follows results filed as active; i = inactive; x = no result given; ! = a repeat was not active.
SMILES,ASK1 primary,ULK1 primary,AlphaScreen intf
Cn1ncnc1-c1ccccc1Nc1nc(Nc2ccc(N3CCOCC3)cc2)ncc1Cl,-8,78*,x
CC(C)n1cnc2c(NCCc3ccc(O)cc3)nc(Cl)nc21,-7,-5,x
c1ccc(N2CCN(c3nc(NCc4cccnc4)c4[nH]cnc4n3)CC2)nc1,-6,18,x
Cn1cc(-c2ccc3cnc(Nc4ccc(-n5cnc(N6CCOCC6)n5)cc4)nc3c2)cn1,48*,56*,>19
COc1c(-c2cnn(C)c2)ccc2cnc(Nc3ccc(-n4cnc(N5CCOCC5)n4)cc3)nc12,42*,83*,>19
COc1cc2nc(Nc3cccc(N(C)C)c3)nc(NCCN3CCOCC3)c2cc1OC,29,9,x
CC(=O)c1cccc(-c2cccc(C(=O)NC3CCN(Cc4ccccc4)CC3)n2)c1,-11,-2,x
CN(C)c1cccc(Nc2nc(NCCc3ccc(O)cc3)c3ncn(C4CCCCC4)c3n2)c1,38*,21,>20
O=C(Nc1ccc(N2CCOCC2)cc1)c1cccc(Nc2ccncc2)c1,-18,70*,x
Cc1ncc(CSSCc2cnc(C)c(O)c2CO)c(CO)c1O,x,47*,x
Cc1ccc(Cl)cc1S(=O)(=O)Nc1ccc2c(c1)CC(=O)N2C,x,-1,x
COc1ccc(CCNc2nc(Nc3cccc(N(C)C)c3)nc3cc(OC)c(OC)cc23)cc1,61*,-9,7.6*
CN1Cc2cccc(Nc3cc(Nc4cccc5c4C(=O)N(C)C5)c(C(F)(F)F)cn3)c2C1=O,15,-7,x
COc1cc(Nc2cc(Nc3cnccn3)ncn2)cc(OC)c1OC,11,8,x
COc1cc(Nc2nc(Nc3ccc(NC(C)=O)cc3)c3ncn(C(C)C)c3n2)cc(OC)c1OC,12,10,x
FC(F)(F)c1ccc(Nc2nc(Nc3ccc(N4CCOCC4)cc3)c3[nH]cnc3n2)cc1,25,29,x
O=C(NCCN1CCOCC1)c1ccnc(NCc2ccc3c(c2)OCO3)c1,-7,0,x
CCNc1nc(Cl)nc(N2CC(CCl)OC2=N)n1 (stereo not given),x,7,x
CCN(CC)c1nc(NC2CC2)nc(N2CCN(Cc3ccc4c(c3)OCO4)CC2)n1,-9,-3,x
Cc1cccc(CC(=O)Nc2cnn(-c3cccc(C(=O)Nc4cccc(C)c4)c3)c2)c1,-3,-13,x
COc1ccc(CCNc2nc(Nc3ccc4ncccc4c3)nc3nc[nH]c23)cc1,-4,35,x
O=C(NCCCN1CCCC1=O)c1cncc(-c2ccccc2)c1,0,1,x
CN(C)c1cccc(Nc2nccc(NCc3cccc(C(F)(F)F)c3)n2)c1,43*,-1,>16
c1cc(-c2cc(NC3CCCCC3)nc(-c3ccncc3)n2)ccn1,x,4,x
Cc1nn(C)c(C)c1-c1nc2ccc(C(=O)NCCN(C(C)C)C(C)C)cc2s1,-5,-15,x
SMILES,ASK1 primary,ULK1 primary,AlphaScreen intf
CN1CCN(C(=O)c2ccc(-c3nc(Nc4ccc(N5CCOCC5)cc4)c4ncn(C5CCCCC5)c4n3)cc2)CC1,13,1,x
CNC(=O)c1ccccc1Nc1cc(NC(=O)Cc2c(Cl)cccc2Cl)ncc1C(F)(F)F,15,-9,x
O=C(Cc1cn(-c2ccc(N3CCN(Cc4ccc5c(c4)OCO5)CC3)nn2)c2ccccc12)Nc1ccc(N2CCOCC2)cc1,39*,21,>20
CN(C)c1cccc(Nc2nc(NCc3cccnc3)c3ncn(-c4ccsc4)c3n2)c1,-13,17,x
O=C(NCCc1ccc(O)cc1)c1csc(-c2cccs2)n1,2,1,x
CC(C)n1cnc2c(NCc3cccc(C(F)(F)F)c3)nc(Nc3ccc(N4CCOCC4)cc3)nc21,55*!,-12,6.4*
c1cc(Nc2nc(NC3CC3)c3ncn(-c4ccsc4)c3n2)ccn1,-3,-3,x
CCNc1nc(NC2CC2)c2[nH]cnc2n1,-5,-5,x
CN(C)c1cccc(Nc2ccc(-n3cc(CC(=O)Nc4ccc(N5CCOCC5)cc4)c4ccccc43)nn2)c1,44*,15,>20
CC(=O)Nc1ccc(Nc2nc(-c3cccc(C(C)=O)c3)nc3c2ncn3-c2ccsc2)cc1,8,-5,x
COc1cc2nc(NC3CCN(Cc4ccccc4)CC3)nc(Nc3ccc(N4CCOCC4)cc3)c2cc1OC,39*,14,8.3*
COc1ccc(CCNc2nc(NC3CCN(Cc4ccccc4)CC3)nc3c2ncn3C2CCCCC2)cc1,43*,10,>23
Cc1ccc(OCC(=O)NNC(=O)COc2ccc3ccccc3c2)cc1,x,-15,x
O=C(NC1CC1)c1ccnc(NCc2cccnc2)c1,-16,3,x
OCc1ccccc1Nc1ccnc(Nc2ccc(N3CCOCC3)cc2)c1,-3,6,x
Cn1cc(-c2nc(Nc3ccc(-n4cnc(N5CCOCC5)n4)cc3)ncc2F)cn1,-37,19,x
CCNc1nc(Nc2ccc(N3CCOCC3)cc2)c2ncn(C(C)C)c2n1,8,34,x
CC(=O)Nc1ccc(/C=C2/SC(=O)NC2=O)cc1,x,2,x
Nc1nc(N2CCCC2CO)nc2c1ncn2-c1ccccc1 (stereo not given),8,2,x
Cc1ccc(-c2ncn(-c3ccc(Nc4nccc(-c5ccc(Cl)nc5)n4)cc3)n2)cn1,28,-22,x
c1ccc(CN2CCC(Nc3nc(Nc4ccc(N5CCOCC5)cc4)nc4c3ncn4C3CCCCC3)CC2)cc1,50*,13,8.1*
COc1cc2nc(Nc3cccc(N(C)C)c3)nc(Nc3ccc4c(c3)OCO4)c2cc1OC,61*,0,3.6*
CN1CCN(c2ccc(-c3nc(NC4CC4)c4ncn(Cc5ccc(C(F)(F)F)cc5)c4n3)cc2)CC1,11,-45,x
Cn1cc(-c2cccc3cnc(Nc4ccc(-n5cnc(N6CCOCC6)n5)cc4)nc23)cn1,17,15,x
CCN(CC)C(=O)C1CCCN(c2nc(Nc3ccc(Oc4ccccc4)cc3)c3ncn(CCN4CCCC4=O)c3n2)C1 (stereo not given),16,-36,x
SMILES,ASK1 primary,ULK1 primary,AlphaScreen intf
COc1cc2nc(Nc3ccccc3)nc(Nc3ccc(N4CCOCC4)cc3)c2cc1OC,48*,-12,9.5*
COc1cc(NC(=O)c2ccc3nc(-c4cccc(C(C)=O)c4)sc3c2)cc(OC)c1OC,19,5,x
COc1cc(Nc2nc(Nc3ccc(N4CCOCC4)cc3)c3ncn(Cc4ccc(C(F)(F)F)cc4)c3n2)cc(OC)c1OC,37*,4,>18
COc1ccc(Nc2nc(NCC3CCCO3)c3[nH]cnc3n2)cc1 (stereo not given),2,12,x
COc1cc2nc(Nc3ccc(N4CCOCC4)cc3)nc(NCCOc3ccccc3)c2cc1OC,57*,-1,5.8*
FC(F)(F)c1cccc(CNc2nc(Nc3ccc(N4CCOCC4)cc3)nc3nc[nH]c23)c1,45*!,32,i
Nc1nccc(-c2ccc3nc(C4COc5ccc(C(=O)Cc6ccccc6)cc5C4)[nH]c3c2)n1 (stereo not given),20,-7,x
Cc1cc(NC2CC2)nc(Nc2ccc(C(F)(F)F)cc2)n1,6,-18,x
COc1cc2nc(Nc3cccc(N(C)C)c3)nc(Nc3ccc(N4CCOCC4)cc3)c2cc1OC,56*,-4,6.4*
Oc1ccc(CCNc2nc(N3CCN(Cc4ccc5c(c4)OCO5)CC3)nc3c2ncn3-c2ccsc2)cc1,38*,19,i
FC(F)(F)c1ccc(Cn2cnc3c(Nc4ccc(N5CCOCC5)cc4)nc(N4CCN(Cc5ccc6c(c5)OCO6)CC4)nc32)cc1,48*,-16,>20
CCOC(=O)O[C@]1(C(=O)OCCl)CC[C@H]2[C@@H]3CCC4=CC(=O)C=CC4(C)[C@H]3[C@@H](O)CC21C (stereo not given in full),x,0,x
